The record followed here is PubChem BioAssay (NCI).

Among the test systems are SR leukemia; RPMI-8226 leukemia; OVCAR-8 ovarian; OVCAR-5 ovarian; SK-OV-3 ovarian; IGROV1 ovarian; OVCAR-3 ovarian; HS 578T breast; NCI/ADR-RES ovarian.
Assay in all cases: NCI-60 one-dose screen, 48 h (100 = growth as untreated, 0 = no growth, -100 = all killed)
Conditions in all cases: 10 µM unless noted

Compounds without any hit were thinned out: in the full panel of roughly 83,000, 20% have a hit.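 Growth was measured after 48 h exposure to one concentration of compound in 96-well plates. Values under 10 count as active.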 Values without a mark were called inactive. The source made the active and inactive calls.

For `O=C(O)c1cccc2c1-c1ccc(Cl)cc1C2`, the growth in the experiment with SR leukemia was 88.2%; with RPMI-8226 leukemia it was 102%; in the experiment with OVCAR-8 ovarian it was 107%; in the experiment with OVCAR-5 ovarian, 115%; with SK-OV-3 ovarian it was 117%; with IGROV1 ovarian, 114%. Also, the results for the growth with OVCAR-3 ovarian, with HS 578T breast and in the experiment with NCI/ADR-RES ovarian were 118%, 103% and 110%, respectively.

Consider `O=C(c1ccccc1)C(CN1CCOCC1)c1ccccc1` (stereo not given), for which the growth in the experiment with SR leukemia is -0.205% (active); with RPMI-8226 leukemia, -8.68% (active); with OVCAR-8 ovarian it was 14.2%; in the experiment with OVCAR-5 ovarian it was 116%; in the experiment on SK-OV-3 ovarian it was 91.6%; with IGROV1 ovarian it was 7.53% (active). Moreover, the growth in the experiment with OVCAR-3 ovarian was -10.7% (active); in the experiment with HS 578T breast, 59.8%; in the experiment on NCI/ADR-RES ovarian, 18.8%.

Regarding `O=C(/C=C/c1cccc(O)c1)c1ccccc1O`, the growth with SR leukemia was 36%; with RPMI-8226 leukemia, 28%; in the experiment with OVCAR-8 ovarian, 92.9%; in the experiment with OVCAR-5 ovarian it was 99.4%; in the experiment on SK-OV-3 ovarian it was 107%; in the experiment on IGROV1 ovarian, 66.7%. Moreover, the growth was 93.5% with OVCAR-3 ovarian, 86.9% with HS 578T breast and 86.6% in the experiment with NCI/ADR-RES ovarian.

For `Cn1cc(-c2nc(-c3c[nH]c4ncccc34)cs2)c2ccccc21`, the growth with SR leukemia is 40%; with RPMI-8226 leukemia, 64%; in the experiment with OVCAR-8 ovarian, 101%; with OVCAR-5 ovarian, 49.1%; with SK-OV-3 ovarian it was 95.5%; with IGROV1 ovarian, 51%. Moreover, the growth is 77.7% in the experiment on OVCAR-3 ovarian, 103% in the experiment with HS 578T breast and 74.4% in the experiment with NCI/ADR-RES ovarian.

Regarding `COc1c(N)c2c(c([N+](=O)[O-])c1OC)C(=O)OC2`, the growth in the experiment with SR leukemia is 91.2%; in the experiment with RPMI-8226 leukemia, 99.9%; in the experiment with OVCAR-8 ovarian it was 98.1%; in the experiment on OVCAR-5 ovarian, 115%; in the experiment with SK-OV-3 ovarian, 105%; in the experiment on IGROV1 ovarian, 105%. The results for the growth with OVCAR-3 ovarian, in the experiment on HS 578T breast and in the experiment with NCI/ADR-RES ovarian were 105%, 109% and 114%, respectively.

With `Brc1ccc2[nH]cc(-c3nc(-c4c[nH]c5ncccc45)cs3)c2c1`, the growth in the experiment with SR leukemia is 9.23% (active); in the experiment on RPMI-8226 leukemia, 39.9%; with OVCAR-8 ovarian, 46.3%; with OVCAR-5 ovarian, 63.7%; in the experiment with SK-OV-3 ovarian, 55%; in the experiment on IGROV1 ovarian, 23.1%. Moreover, the growth is 52.4% in the experiment on OVCAR-3 ovarian, 71.8% in the experiment on HS 578T breast and 32.7% in the experiment with NCI/ADR-RES ovarian.

For `COc1cc2[nH]c(C(=O)c3cc(OC)c(OC)c(OC)c3)c(N)c2cc1C#CCO`, the growth with SR leukemia is 0.173% (active); in the experiment on RPMI-8226 leukemia, 26.8%; in the experiment on OVCAR-8 ovarian, 31.7%; with OVCAR-5 ovarian it was 15.9%; with SK-OV-3 ovarian, 18.3%; with IGROV1 ovarian, 22.9%. In addition, the figures for the growth in the experiment with OVCAR-3 ovarian, with HS 578T breast and with NCI/ADR-RES ovarian were -17.8% (active), 19.8% and 37.8%, respectively.

As to `Cn1cc(-c2csc(-c3c[nH]c4ccc(F)cc34)n2)c2cccnc21`, the growth in the experiment with SR leukemia is 27.2%; with RPMI-8226 leukemia, 52%; in the experiment on OVCAR-8 ovarian, 47.6%; in the experiment with OVCAR-5 ovarian, 78.4%; in the experiment on SK-OV-3 ovarian, 64.6%; in the experiment with IGROV1 ovarian, 41.6%. Besides, the growth in the experiment with OVCAR-3 ovarian was -2.33% (active); with HS 578T breast it was 76.1%; in the experiment with NCI/ADR-RES ovarian, 9.55% (active).

Regarding `Cn1cc(-c2nc(-c3cn(C)c4ncccc34)cs2)c2ccccc21`, the growth in the experiment on SR leukemia is 18.4%; with RPMI-8226 leukemia it was 39.6%; in the experiment on OVCAR-8 ovarian, 47.9%; with OVCAR-5 ovarian, 73%; in the experiment on SK-OV-3 ovarian, 43.2%; in the experiment on IGROV1 ovarian it was 45%. Besides, the growth with OVCAR-3 ovarian is -17.8% (active); in the experiment on HS 578T breast, 81%; with NCI/ADR-RES ovarian, 8.77% (active).

`CC(=O)O[C@H]1CC[C@@]2(C)C(=CC[C@@H]3[C@@H]2CC[C@]2(C)C(=O)N(O)C(=O)C[C@@H]32)C1`: the growth is 74.8% with SR leukemia; 52.8% in the experiment on RPMI-8226 leukemia; 101% in the experiment with OVCAR-8 ovarian; 98.9% with OVCAR-5 ovarian; 93.2% in the experiment on SK-OV-3 ovarian; 83.3% in the experiment with IGROV1 ovarian. Besides, the growth is 102% in the experiment with OVCAR-3 ovarian, 106% in the experiment on HS 578T breast and 100% with NCI/ADR-RES ovarian.

For `C(=C\c1c[nH]c2ccccc12)/c1ccc2ccccc2n1`, the growth was 67.5% in the experiment with SR leukemia; 44.7% with RPMI-8226 leukemia; 78.7% in the experiment on OVCAR-8 ovarian; 121% in the experiment on OVCAR-5 ovarian; 89.5% in the experiment on SK-OV-3 ovarian; 47.8% with IGROV1 ovarian. The results for the growth in the experiment with OVCAR-3 ovarian, in the experiment with HS 578T breast and in the experiment with NCI/ADR-RES ovarian were 69.3%, 107% and 72.1%, respectively.

As for `O=C(O)c1cccc2c1C(=O)N(c1ccc3c(c1)Cc1ccccc1-3)C2=O`, the growth in the experiment with SR leukemia is 102%; with RPMI-8226 leukemia it was 110%; with OVCAR-8 ovarian, 107%; in the experiment with OVCAR-5 ovarian, 116%; in the experiment on SK-OV-3 ovarian, 114%; in the experiment with IGROV1 ovarian it was 125%. In addition, the figures for the growth in the experiment with OVCAR-3 ovarian, in the experiment on HS 578T breast and with NCI/ADR-RES ovarian were 122%, 112% and 116%, respectively.

Regarding `CC1c2ccccc2N(S(=O)(=O)c2ccccc2)C1C` (stereo not given), the growth in the experiment with SR leukemia was 34.8%; in the experiment with RPMI-8226 leukemia it was 91.9%; in the experiment on OVCAR-8 ovarian, 103%; with OVCAR-5 ovarian it was 108%; in the experiment with SK-OV-3 ovarian, 91.2%; in the experiment with IGROV1 ovarian, 92.4%. The growth is 98.1% in the experiment with OVCAR-3 ovarian, 92.7% in the experiment with HS 578T breast and 70.4% with NCI/ADR-RES ovarian.

For `Cc1cc(C)nc(NC(N)=NCCc2ccccc2)n1`, the growth is 19.2% in the experiment on SR leukemia; 49.7% with RPMI-8226 leukemia; 53.4% in the experiment with OVCAR-8 ovarian; 72% in the experiment with OVCAR-5 ovarian; 46.7% in the experiment with SK-OV-3 ovarian; 40% with IGROV1 ovarian. Further, the growth is 33.5% with OVCAR-3 ovarian, 45.3% with HS 578T breast and 85.9% in the experiment with NCI/ADR-RES ovarian.

Take `COC(=O)[C@@H]1[C@H]2C[C@H]3c4[nH]c5cc(OC)ccc5c4CCN3C[C@@H]2C[C@H](OC(=O)/C=C/c2ccnc(OC)c2)[C@H]1OC`: the growth in the experiment with SR leukemia was 73.1%; in the experiment with RPMI-8226 leukemia, 69.6%; in the experiment on OVCAR-8 ovarian, 88.4%; in the experiment with OVCAR-5 ovarian, 102%; in the experiment on SK-OV-3 ovarian, 96%; in the experiment on IGROV1 ovarian, 83.2%. Further, the growth with OVCAR-3 ovarian was 90.3%; in the experiment on HS 578T breast, 90.9%; in the experiment on NCI/ADR-RES ovarian, 81.6%.
